Screening results: PubChem BioAssay, The Scripps Research Institute Molecular Screening Center
LYPLA2 counter – LYPLA2 (human) inhibition in PME1 counter-screen; actives 0.38% (n = 320,000); recombinant LYPLA2, FP-Rh probe fluorescence polarization; O95372; inhibition, % at 5.9 µM;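 active means inhibition above the screen-wide mean plus 3 SD, limit set per campaign, cut at about 26% in these data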;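 further: 0% = LYPLA2 with DMSO and 100% = wells lacking LYPLA2 enzyme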
Fam108B inh – blocks mouse Fam108B hydrolase in RBBP9 counter-screen. inhibition, % at 9.51 µM. recombinant Fam108B, FP-Rh probe fluorescence polarization. actives 0.33% (n = 300,000);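 active means inhibition above the screen mean inhibition plus 3 SD, computed separately per campaign, cut at about 18% in these data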;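 further: inhibitors lower polarization as less probe binds the enzyme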
PAD4 inh – inhibitors of human PAD4 | Q9UM07 | recombinant PAD4, RCA probe fluorescence polarization | inhibition, % at 6.36 µM | actives 0.41% (n = 330,000);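 active means percent inhibition above a cutoff equal to the mean of all tested compounds plus 3 SD, cut at about 15% in these data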;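 further: 0% = PAD4 with RCA probe and DMSO and 100% = probe without PAD4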
LYPLA1 inh – blocks human lysophospholipase 1, a PME1 counter-screen; actives 0.16% (n = 320,000); inhibition, % at 5.9 µM; O75608; recombinant LYPLA1, FP-Rh probe fluorescence polarization;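 active means inhibition above the mean of all tested compounds plus 3 SD, set per campaign, cut at about 14% in these data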;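 further: inhibitors block serine hydrolase probe labeling of LYPLA1 so polarization falls; 0% = enzyme with DMSO and 100% = wells lacking LYPLA1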
PME-1 inh – blocks human protein phosphatase methylesterase 1 | Q9Y570 | recombinant PME-1, FP-Rh probe fluorescence polarization | inhibition, % at 5.9 µM | actives 0.53% (n = 320,000);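 active means inhibition above the campaign mean of all compounds plus 3 SD, cut at about 26% in these data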;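 further: competitive labeling of PME-1 active site by serine hydrolase directed probe; 0% = PME-1 with DMSO and 100% = wells lacking PME-1 enzyme; inhibitors block probe labeling so polarization falls and inhibition rises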
Target sequence (Q9Y570 whole entry, looked up): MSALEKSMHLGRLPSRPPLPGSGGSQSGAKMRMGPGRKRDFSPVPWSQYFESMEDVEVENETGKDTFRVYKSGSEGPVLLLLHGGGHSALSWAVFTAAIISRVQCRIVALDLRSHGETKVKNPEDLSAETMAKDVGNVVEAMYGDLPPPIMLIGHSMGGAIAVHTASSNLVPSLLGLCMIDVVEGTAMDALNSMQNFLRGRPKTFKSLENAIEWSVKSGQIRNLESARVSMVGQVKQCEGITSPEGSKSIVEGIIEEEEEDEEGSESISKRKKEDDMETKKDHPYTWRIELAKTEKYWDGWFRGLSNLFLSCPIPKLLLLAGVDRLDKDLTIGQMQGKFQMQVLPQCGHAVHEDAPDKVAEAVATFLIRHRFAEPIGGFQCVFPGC
GSTO1 inh – GSTO1 inhibition, counter-screen for RBBP9 inhibitors; AID 1974; inhibition, % at 5.96 µM; recombinant GSTO1, activity-based probe fluorescence polarization; actives 1.1% (n = 300,000);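 active means inhibition above the campaign mean inhibition plus 3 SD, cut at about 35% in these data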;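 further: 0% = GSTO1-1 with DMSO and 100% = wells lacking GSTO1-1 enzyme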
Target sequence (P78417 whole entry, looked up): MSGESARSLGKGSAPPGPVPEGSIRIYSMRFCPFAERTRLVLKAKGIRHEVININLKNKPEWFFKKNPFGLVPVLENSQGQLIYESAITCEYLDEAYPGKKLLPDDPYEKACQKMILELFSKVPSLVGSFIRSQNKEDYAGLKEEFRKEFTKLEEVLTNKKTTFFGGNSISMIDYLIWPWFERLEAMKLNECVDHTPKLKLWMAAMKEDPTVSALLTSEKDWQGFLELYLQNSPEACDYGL
LYPLA2 confirm – LYPLA2 (human) inhibition, confirmation counter-screen | recombinant LYPLA2, FP-Rh probe fluorescence polarization | shares compounds with LYPLA2 counter | actives 72% (n = 1,100) | inhibition, % at 5.9 µM;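 active means mean inhibition across replicates above the hit cutoff set in the primary screen, cut at about 26% in these data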;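 further: blocked labeling of the enzyme by serine hydrolase FP-Rh probe lowers polarization; 0% = enzyme with DMSO and 100% = wells lacking LYPLA2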
LYPLA2 ABPP – inhibitors of human LYPLA2; actives 30% (n = 150); shares compounds with LYPLA2 counter; inhibition, % at 20 µM; rhLYPLA2 in mouse brain proteome, gel ABPP FP-Rh; AID 652029;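 active means inhibition of LYPLA2 enzyme probe labeling above about 50%, limit read from the data; inactive means inhibition below that limit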;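 further: loss of FP-Rh probe labeling of the LYPLA2 gel band measured as band density; 0% = DMSO only control band and 100% = blank gel background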
Active calls of the source: *. Sampled rows, rich in hits. Any-hit rate of the full collection: about 1.8%.

For COC(=O)c1cc(NC(=S)N2CCN(C(=O)C3CCCO3)CC2)cc(C(=O)OC)c1 (stereo not drawn) the results were LYPLA2 counter 2, Fam108B inh -4, PAD4 inh 3, LYPLA1 inh -6, PME-1 inh -4 and GSTO1 inh -2.
CCOc1ccc(C(=O)NC(=S)Nc2ccc(NC(=O)CC)cc2)cc1[N+](=O)[O-] was read as LYPLA2 counter 28*, Fam108B inh -6, PAD4 inh 0, LYPLA1 inh -2, PME-1 inh -2, GSTO1 inh 3 and LYPLA2 confirm 27*.
For CC(=O)N1CCN(C(=O)c2ccc3c(c2)S(=O)(=O)c2ccccc2C3=O)CC1 the results were LYPLA2 counter 32*, Fam108B inh 10, PAD4 inh 2, LYPLA1 inh 3, PME-1 inh -3, GSTO1 inh 4 and LYPLA2 confirm 32*.
Screening O=C(COC(=O)Cc1ccsc1)NNC(=O)c1ccccc1 returned PAD4 inh 2.
Screening COc1ccc(Sc2ccccc2CN(C)C)cc1OC returned LYPLA2 counter 0, Fam108B inh 2, PAD4 inh 2, LYPLA1 inh 1, PME-1 inh -8 and GSTO1 inh 10.
COc1ccc(OCC(=O)Nc2ccc(NC(=O)c3ccccc3Cl)c(OC)c2)cc1 was read as LYPLA2 counter 36*, Fam108B inh 5, PAD4 inh 6, LYPLA1 inh -1, PME-1 inh -8, GSTO1 inh -2 and LYPLA2 confirm 34*.
Screening O=[N+]([O-])c1ccc(Oc2ccc(-c3nnco3)cc2)c(Cl)c1 returned LYPLA2 counter 32*, Fam108B inh -3, PAD4 inh 0, LYPLA1 inh 11, PME-1 inh 1, GSTO1 inh -2 and LYPLA2 confirm 22.
O=[N+]([O-])c1ccc(O)c(C=Nc2cccc3ncccc23)c1 was read as LYPLA2 counter -2, Fam108B inh -2, PAD4 inh -3, LYPLA1 inh -2, PME-1 inh 2 and GSTO1 inh 5.
Screening O=C(Cc1cccc(C(F)(F)F)c1)NCC(c1ccco1)N1CCCCC1 (stereo not drawn) returned LYPLA2 counter 4, Fam108B inh -3, PAD4 inh -2, LYPLA1 inh -1, PME-1 inh 3 and GSTO1 inh 5.
COc1cccc(-c2cc(C(=O)Nc3c(C)nn(Cc4ccccc4C)c3C)no2)c1 was read as LYPLA2 counter 45*, Fam108B inh -1, PAD4 inh -3, LYPLA1 inh 6, PME-1 inh -3, GSTO1 inh -5 and LYPLA2 confirm 48*.
COc1cc(C(=O)NCCCc2ccccc2)cc(OC)c1OC was read as LYPLA2 counter 1, Fam108B inh -2, PAD4 inh -6, LYPLA1 inh 1, PME-1 inh 1 and GSTO1 inh 0.
Screening CCN(C(=O)/C=C/c1ccc(OC)cc1)C1CCS(=O)(=O)C1 (stereo not drawn) returned LYPLA2 counter -2, Fam108B inh -1, PAD4 inh -2, LYPLA1 inh 0, PME-1 inh -3 and GSTO1 inh 0.
For O=C(CN1C(=O)CCOc2ccccc21)Nc1ccc(Cl)c(S(=O)(=O)N2CCOCC2)c1 the results were LYPLA2 counter -9, PAD4 inh -2, LYPLA1 inh -5 and PME-1 inh -3.
Screening COc1cccc(NC(=O)CN2C(=O)COc3ccc(S(=O)(=O)N4CCCCCC4)cc32)c1 returned LYPLA2 counter 35*, Fam108B inh 0, PAD4 inh -1, LYPLA1 inh 1, PME-1 inh -8, GSTO1 inh 4 and LYPLA2 confirm 38*.
COc1cc(/C=C(\C#N)C(=O)NCc2ccccc2)ccc1OCc1ccc(C(=O)O)cc1 was read as LYPLA2 counter 41*, Fam108B inh -1, PAD4 inh 3, LYPLA1 inh -2, PME-1 inh 6, GSTO1 inh -7 and LYPLA2 confirm 29*.
`CCOC(=O)C1=C(C)c2ccccc2OC1(CC)C(=O)OCC` (stereo not drawn) gave PAD4 inh -3.
Screening CC(=O)c1ccc(N2CCN(C(=O)CCCn3c(=O)[nH]c4ccccc4c3=O)CC2)cc1 returned LYPLA2 counter 53*, Fam108B inh -3, PAD4 inh -1, LYPLA1 inh 6, PME-1 inh -4, GSTO1 inh -12 and LYPLA2 confirm 49*.
COc1ccc(N2C(=O)CSC23C(=O)N2c4c(cccc43)C(C)=CC2(C)C)cc1 (stereo not drawn) was read as LYPLA2 counter 1, Fam108B inh 4, PAD4 inh 11, LYPLA1 inh -4, PME-1 inh 8 and GSTO1 inh -11.
For CSCc1c(C(=O)Nc2ccccc2N2CCOCC2)oc2ccccc12 the results were LYPLA2 counter -2, PAD4 inh 1, LYPLA1 inh -3 and PME-1 inh -6.
O=C(c1cc(COc2ccc(F)cc2F)on1)N1C[C@H]2CC[C@H]1C2 was read as LYPLA2 counter 27*, Fam108B inh 1, PAD4 inh -3, LYPLA1 inh 2, PME-1 inh 1, GSTO1 inh 2 and LYPLA2 confirm 1.
`CS(=O)(=O)Cc1ccc(C(=O)Nc2cccc(-c3nc4ccccc4[nH]3)c2)cc1` gave LYPLA2 counter -27, Fam108B inh -17, PAD4 inh -3, LYPLA1 inh -17, PME-1 inh -37 and GSTO1 inh -29.
`CC1=NN(c2ccccc2)C(=O)/C1=C\c1cn(-c2ccccc2)nc1C` gave LYPLA2 counter 6, Fam108B inh 0, PAD4 inh -3, LYPLA1 inh -1, PME-1 inh 0 and GSTO1 inh 6.
For NC(=O)c1cc([N+](=O)[O-])ccc1Nc1ccccc1 the results were LYPLA2 counter 39*, Fam108B inh 2, PAD4 inh 1, LYPLA1 inh -1, PME-1 inh 7, GSTO1 inh 4 and LYPLA2 confirm 32*.
Screening O=C(Nc1ccccc1C(=O)O)c1cc(S(=O)(=O)N2CCCCCC2)ccc1Cl returned LYPLA2 counter 35*, Fam108B inh 0, PAD4 inh -3, LYPLA1 inh -4, PME-1 inh 6, GSTO1 inh -9 and LYPLA2 confirm 6.
For CCCCOc1ccc(N=Cc2ccc[nH]2)cc1 the results were LYPLA2 counter 2, Fam108B inh -1, PAD4 inh -2, LYPLA1 inh 2, PME-1 inh -1 and GSTO1 inh 7.
Screening CC(Oc1c(Cl)cccc1Cl)C1=NCCN1 (stereo not drawn) returned LYPLA2 counter 2, Fam108B inh 1, PAD4 inh 1, LYPLA1 inh 1, PME-1 inh -1 and GSTO1 inh 3.
